From ChEMBL document CHEMBL1961873, “Compounds: GSK PKIS; Assays: Nanosyn kinase panel” (2012) come the findings set out here.

In assay [1] the target is Sphingosine kinase 1 (Homo sapiens) (UniProt Q9NYA1). As to conditions: at 1 µM.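 Also: mean SPHK1 inhibition value reported from the GSK PKIS kinase panel screen.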
Assay [2] concerns the target T1, Sphingosine kinase 2 (Homo sapiens) (UniProt Q9NRA0).
T1 sequence (whole entry): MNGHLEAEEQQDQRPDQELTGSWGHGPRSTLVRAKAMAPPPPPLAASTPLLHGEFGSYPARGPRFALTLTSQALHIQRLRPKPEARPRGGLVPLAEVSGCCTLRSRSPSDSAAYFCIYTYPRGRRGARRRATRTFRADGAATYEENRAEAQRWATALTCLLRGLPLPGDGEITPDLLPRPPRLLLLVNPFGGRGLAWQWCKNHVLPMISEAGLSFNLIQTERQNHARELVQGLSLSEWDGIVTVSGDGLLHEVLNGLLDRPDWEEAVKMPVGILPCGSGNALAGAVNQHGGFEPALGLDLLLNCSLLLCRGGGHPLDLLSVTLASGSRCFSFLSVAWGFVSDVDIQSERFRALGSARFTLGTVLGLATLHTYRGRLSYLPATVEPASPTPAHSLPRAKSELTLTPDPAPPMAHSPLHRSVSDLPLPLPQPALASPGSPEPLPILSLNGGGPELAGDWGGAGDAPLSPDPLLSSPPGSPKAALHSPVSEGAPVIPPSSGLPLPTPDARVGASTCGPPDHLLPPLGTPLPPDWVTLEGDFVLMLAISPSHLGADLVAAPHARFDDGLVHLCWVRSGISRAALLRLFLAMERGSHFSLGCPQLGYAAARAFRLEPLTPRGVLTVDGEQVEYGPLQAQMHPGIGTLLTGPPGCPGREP
Particulars: at 0.1 µM.

Assay [3] concerns the target T1, Sphingosine kinase 2 (Homo sapiens). Particulars: at 1 µM.
Assay [4] deals with Casein kinase II subunit alpha (Homo sapiens) (UniProt P68400). Particulars: at 0.1 µM.
The target is the same in assay [5]. As to conditions: at 1 µM.
Assay [6] deals with T2, Inhibitor of nuclear factor kappa-B kinase subunit alpha (Homo sapiens) (UniProt O15111).
T2 sequence (whole entry): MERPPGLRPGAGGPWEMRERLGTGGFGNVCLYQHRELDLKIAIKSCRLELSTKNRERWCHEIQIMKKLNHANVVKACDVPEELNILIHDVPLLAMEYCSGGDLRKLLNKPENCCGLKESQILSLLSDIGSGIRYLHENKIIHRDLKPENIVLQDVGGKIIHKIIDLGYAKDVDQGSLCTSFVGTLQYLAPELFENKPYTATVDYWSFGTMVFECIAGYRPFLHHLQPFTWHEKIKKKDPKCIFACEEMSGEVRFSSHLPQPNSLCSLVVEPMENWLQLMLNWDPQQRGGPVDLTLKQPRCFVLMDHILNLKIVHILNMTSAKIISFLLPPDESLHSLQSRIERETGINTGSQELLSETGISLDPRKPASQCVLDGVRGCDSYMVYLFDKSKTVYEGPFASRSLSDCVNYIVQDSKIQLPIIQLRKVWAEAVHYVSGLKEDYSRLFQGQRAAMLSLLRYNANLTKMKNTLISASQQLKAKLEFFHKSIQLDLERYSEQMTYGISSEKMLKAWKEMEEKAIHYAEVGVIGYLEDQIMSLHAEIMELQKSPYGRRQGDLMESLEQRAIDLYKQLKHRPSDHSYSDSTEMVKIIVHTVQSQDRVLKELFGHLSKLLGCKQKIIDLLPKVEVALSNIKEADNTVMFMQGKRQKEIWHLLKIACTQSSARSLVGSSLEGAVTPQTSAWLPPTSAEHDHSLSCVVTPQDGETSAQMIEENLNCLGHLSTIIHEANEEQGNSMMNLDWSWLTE
Particulars: at 0.1 µM.

For assay [7], the target named is T2, Inhibitor of nuclear factor kappa-B kinase subunit alpha (Homo sapiens). As to conditions: at 1 µM.
In assay [8] the target is T3, Inhibitor of nuclear factor kappa-B kinase subunit beta (Homo sapiens) (UniProt O14920).
T3 sequence (whole entry): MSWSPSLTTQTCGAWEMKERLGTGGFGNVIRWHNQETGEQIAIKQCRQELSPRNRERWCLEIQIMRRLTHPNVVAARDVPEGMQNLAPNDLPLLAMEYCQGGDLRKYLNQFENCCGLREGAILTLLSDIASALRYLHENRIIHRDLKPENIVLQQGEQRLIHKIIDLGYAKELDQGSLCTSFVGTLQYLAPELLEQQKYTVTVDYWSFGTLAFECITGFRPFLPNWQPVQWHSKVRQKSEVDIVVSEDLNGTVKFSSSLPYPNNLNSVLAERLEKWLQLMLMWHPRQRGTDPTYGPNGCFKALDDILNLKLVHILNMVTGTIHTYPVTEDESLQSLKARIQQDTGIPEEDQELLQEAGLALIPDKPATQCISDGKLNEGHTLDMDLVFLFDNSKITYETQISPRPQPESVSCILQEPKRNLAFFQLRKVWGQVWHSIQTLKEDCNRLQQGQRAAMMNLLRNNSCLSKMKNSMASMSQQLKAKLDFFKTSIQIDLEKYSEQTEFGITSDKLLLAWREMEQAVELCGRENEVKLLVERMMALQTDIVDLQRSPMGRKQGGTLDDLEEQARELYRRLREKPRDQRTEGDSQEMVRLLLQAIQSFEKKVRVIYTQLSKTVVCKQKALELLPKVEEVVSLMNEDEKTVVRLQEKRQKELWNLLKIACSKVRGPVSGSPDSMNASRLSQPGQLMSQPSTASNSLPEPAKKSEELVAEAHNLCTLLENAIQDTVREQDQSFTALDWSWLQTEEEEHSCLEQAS
As to conditions: at 0.1 µM.

The target in assay [9] is T3, Inhibitor of nuclear factor kappa-B kinase subunit beta (Homo sapiens). As to conditions: at 1 µM.
Assay [10] concerns the target T4, Inhibitor of nuclear factor kappa-B kinase subunit epsilon (Homo sapiens) (UniProt Q14164).
T4 sequence (whole entry): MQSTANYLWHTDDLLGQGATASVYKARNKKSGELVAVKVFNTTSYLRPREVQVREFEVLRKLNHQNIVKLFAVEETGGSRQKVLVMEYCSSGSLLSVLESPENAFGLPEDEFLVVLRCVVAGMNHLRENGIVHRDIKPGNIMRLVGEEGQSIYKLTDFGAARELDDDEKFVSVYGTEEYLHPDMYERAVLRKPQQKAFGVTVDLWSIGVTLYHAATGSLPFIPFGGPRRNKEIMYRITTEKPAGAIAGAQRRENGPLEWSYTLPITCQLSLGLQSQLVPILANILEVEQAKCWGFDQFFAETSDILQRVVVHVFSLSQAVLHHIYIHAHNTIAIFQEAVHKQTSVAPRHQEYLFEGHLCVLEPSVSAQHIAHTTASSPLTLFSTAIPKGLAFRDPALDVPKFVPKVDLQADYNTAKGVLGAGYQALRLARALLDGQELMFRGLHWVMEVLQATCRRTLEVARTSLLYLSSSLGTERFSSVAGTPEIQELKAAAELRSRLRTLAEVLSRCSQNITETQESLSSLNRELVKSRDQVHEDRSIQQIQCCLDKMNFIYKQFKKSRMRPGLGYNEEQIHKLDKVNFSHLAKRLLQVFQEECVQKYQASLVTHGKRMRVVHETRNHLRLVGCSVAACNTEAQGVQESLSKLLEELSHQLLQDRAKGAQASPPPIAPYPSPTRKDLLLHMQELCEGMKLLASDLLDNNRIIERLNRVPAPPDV
As to conditions: at 0.1 µM.

Assay [11] has as its target T4, Inhibitor of nuclear factor kappa-B kinase subunit epsilon (Homo sapiens). Particulars: at 1 µM.
Assay [12] concerns the target T5, Serine/threonine-protein kinase Nek1 (Homo sapiens) (UniProt Q96PY6).
T5 sequence (whole entry): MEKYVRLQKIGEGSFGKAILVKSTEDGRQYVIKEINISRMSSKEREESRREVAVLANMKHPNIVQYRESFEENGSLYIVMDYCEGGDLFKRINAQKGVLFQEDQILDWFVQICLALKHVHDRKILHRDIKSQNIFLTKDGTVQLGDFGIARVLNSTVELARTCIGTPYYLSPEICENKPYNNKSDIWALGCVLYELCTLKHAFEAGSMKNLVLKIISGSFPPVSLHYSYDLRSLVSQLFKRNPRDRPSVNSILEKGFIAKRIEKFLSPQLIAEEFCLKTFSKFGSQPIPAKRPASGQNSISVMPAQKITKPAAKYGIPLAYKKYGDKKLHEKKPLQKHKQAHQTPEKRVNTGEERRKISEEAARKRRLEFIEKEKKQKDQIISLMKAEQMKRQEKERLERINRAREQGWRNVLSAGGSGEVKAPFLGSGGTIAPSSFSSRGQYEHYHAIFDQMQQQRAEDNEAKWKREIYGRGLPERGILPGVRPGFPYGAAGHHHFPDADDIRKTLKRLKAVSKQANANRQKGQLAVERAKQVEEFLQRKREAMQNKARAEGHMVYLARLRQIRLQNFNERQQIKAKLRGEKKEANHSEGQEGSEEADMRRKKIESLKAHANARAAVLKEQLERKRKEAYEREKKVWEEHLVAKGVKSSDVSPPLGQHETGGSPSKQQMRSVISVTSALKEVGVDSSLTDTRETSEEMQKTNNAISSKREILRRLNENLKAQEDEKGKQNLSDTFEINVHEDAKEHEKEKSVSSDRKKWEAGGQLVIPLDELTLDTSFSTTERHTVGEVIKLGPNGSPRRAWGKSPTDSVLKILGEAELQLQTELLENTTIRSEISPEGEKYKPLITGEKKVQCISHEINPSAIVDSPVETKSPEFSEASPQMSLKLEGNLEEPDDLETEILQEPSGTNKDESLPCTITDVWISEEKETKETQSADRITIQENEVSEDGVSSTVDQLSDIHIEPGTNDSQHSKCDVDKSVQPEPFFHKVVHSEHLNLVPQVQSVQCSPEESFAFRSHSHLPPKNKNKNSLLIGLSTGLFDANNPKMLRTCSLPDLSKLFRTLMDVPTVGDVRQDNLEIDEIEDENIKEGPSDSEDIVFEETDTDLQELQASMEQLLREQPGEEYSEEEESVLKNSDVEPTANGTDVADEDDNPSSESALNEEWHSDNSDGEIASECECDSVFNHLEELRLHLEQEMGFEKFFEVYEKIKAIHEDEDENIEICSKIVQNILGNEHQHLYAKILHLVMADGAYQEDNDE
Particulars: at 0.1 µM.

The target of assay [13] is T5, Serine/threonine-protein kinase Nek1 (Homo sapiens). Particulars: at 1 µM.
The target in assay [14] is T6, Serine/threonine-protein kinase Nek2 (Homo sapiens) (UniProt P51955).
T6 sequence (whole entry): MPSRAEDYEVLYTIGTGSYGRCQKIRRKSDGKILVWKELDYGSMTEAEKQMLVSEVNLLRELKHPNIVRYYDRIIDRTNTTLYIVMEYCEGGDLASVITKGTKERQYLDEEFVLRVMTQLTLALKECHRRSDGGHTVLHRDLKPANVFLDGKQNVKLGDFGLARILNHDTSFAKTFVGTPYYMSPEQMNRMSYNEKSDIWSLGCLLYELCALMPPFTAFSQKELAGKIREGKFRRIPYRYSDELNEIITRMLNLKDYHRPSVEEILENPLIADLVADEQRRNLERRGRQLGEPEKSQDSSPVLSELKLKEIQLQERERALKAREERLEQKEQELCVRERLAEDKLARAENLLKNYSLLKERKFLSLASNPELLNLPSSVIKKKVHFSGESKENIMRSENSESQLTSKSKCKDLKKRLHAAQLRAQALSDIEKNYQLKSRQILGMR
As to conditions: at 0.1 µM.

Assay [15] has as its target T6, Serine/threonine-protein kinase Nek2 (Homo sapiens). Particulars: at 1 µM.
The target of assay [16] is Serine/threonine-protein kinase Nek6 (Homo sapiens) (UniProt Q9HC98). As to conditions: at 0.1 µM.
The target is the same in assay [17]. As to conditions: at 1 µM.
For assay [18], the target named is Serine/threonine-protein kinase Nek7 (Homo sapiens) (UniProt Q8TDX7). Particulars: at 0.1 µM.
Assay [19] shares this target. Particulars: at 1 µM.
In assay [20] the target is T7, Serine/threonine-protein kinase Nek9 (Homo sapiens) (UniProt Q8TD19).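 Also: reported value is the mean percent inhibition of NEK9.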
T7 sequence (whole entry): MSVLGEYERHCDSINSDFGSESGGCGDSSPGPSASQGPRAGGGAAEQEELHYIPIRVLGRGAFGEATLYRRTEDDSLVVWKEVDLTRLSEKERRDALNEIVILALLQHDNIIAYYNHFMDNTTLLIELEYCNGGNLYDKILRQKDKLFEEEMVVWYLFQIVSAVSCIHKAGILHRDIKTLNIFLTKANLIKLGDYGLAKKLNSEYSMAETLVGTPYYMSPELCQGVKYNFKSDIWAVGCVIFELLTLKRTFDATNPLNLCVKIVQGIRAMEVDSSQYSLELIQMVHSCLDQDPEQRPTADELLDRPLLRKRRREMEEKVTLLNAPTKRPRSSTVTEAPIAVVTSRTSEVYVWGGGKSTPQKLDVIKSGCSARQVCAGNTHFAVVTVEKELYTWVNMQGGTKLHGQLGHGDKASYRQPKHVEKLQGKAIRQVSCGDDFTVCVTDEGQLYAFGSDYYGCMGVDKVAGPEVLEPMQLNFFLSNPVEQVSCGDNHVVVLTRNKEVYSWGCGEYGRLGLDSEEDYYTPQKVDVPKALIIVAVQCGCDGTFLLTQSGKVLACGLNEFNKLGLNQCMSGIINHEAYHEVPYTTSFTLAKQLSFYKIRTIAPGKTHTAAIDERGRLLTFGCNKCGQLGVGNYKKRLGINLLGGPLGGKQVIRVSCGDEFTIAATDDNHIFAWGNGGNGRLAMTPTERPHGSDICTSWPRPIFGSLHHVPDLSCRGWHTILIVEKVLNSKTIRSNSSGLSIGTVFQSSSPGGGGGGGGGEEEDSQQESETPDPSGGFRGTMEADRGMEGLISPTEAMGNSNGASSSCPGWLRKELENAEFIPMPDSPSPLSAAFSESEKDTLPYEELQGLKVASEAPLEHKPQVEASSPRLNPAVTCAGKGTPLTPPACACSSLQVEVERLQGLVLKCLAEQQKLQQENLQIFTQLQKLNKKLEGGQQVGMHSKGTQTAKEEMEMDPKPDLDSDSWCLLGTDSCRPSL
As to conditions: at 0.1 µM.

What is called inhibition is the relative decrease from the control value, in per cent.

Chain of Serine/threonine-protein kinase Nek6 (Homo sapiens) (Q9HC98 whole entry): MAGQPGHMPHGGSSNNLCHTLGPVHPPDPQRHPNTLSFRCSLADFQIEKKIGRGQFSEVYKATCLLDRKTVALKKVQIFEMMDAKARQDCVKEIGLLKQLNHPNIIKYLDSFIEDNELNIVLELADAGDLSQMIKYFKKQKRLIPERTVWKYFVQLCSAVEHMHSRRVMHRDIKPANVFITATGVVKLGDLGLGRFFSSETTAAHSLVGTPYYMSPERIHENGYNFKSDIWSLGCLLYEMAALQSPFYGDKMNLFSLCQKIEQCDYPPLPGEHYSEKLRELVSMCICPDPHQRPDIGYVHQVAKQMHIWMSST
Chain of Serine/threonine-protein kinase Nek7 (Homo sapiens) (Q8TDX7 whole entry, looked up): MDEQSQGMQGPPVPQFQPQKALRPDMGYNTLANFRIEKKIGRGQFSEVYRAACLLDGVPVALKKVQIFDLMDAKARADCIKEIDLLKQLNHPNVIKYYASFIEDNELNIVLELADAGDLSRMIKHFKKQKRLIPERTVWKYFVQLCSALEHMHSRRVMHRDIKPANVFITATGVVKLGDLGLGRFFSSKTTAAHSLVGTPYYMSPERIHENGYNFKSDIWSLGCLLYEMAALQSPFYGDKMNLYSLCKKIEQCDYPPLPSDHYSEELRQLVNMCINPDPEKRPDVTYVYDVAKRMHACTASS
Chain of Casein kinase II subunit alpha (Homo sapiens) (P68400 whole entry, looked up): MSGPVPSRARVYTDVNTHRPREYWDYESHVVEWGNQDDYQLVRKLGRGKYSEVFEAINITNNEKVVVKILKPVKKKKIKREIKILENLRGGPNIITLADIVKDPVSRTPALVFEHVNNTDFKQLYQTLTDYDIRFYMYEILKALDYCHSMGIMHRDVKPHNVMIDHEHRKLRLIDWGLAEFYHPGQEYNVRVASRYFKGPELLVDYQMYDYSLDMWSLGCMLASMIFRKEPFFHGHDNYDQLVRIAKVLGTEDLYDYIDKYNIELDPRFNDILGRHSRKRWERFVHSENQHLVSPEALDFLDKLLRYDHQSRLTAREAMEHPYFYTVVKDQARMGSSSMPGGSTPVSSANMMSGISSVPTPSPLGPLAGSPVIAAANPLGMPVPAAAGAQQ
Chain of Sphingosine kinase 1 (Homo sapiens) (Q9NYA1 whole entry): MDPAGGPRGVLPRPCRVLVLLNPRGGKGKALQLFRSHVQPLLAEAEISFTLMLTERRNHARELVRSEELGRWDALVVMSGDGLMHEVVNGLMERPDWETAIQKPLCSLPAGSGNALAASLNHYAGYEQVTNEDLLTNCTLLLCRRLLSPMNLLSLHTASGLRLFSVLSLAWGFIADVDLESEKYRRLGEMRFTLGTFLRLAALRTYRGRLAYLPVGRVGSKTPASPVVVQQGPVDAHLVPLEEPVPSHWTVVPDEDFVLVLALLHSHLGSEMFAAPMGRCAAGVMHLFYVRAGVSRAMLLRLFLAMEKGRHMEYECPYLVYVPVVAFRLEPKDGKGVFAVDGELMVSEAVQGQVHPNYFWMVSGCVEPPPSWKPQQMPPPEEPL

`COc1cc2ncn(-c3cc(OCCc4ccccc4)c(C(N)=O)s3)c2cc1OC`: the inhibition in [1] is -2.62%; in assay [2], -3.06%; in assay [3], 0.29%; in [4], 1.36%; in [5] it was -0.04%; in assay [6], 6.65%. In addition, the inhibition in assay [7] was determined as 1.12%; in assay [8], 3.03%; in assay [9] it was 0.18%; in assay [10] it was 2.79%; in [11] it was 2.69%; in assay [12] it was 1.71%. The inhibition in assay [13] is 1.3%; in assay [14] it was 2.3%; in [15] it was 4.49%; in assay [16] it was -0.94%; in [17] it was 1.69%; in assay [18], 3.01%. Further, the inhibition in assay [19] came to 2.45%; in [20], 1.66%.
